Drawing on PubChem BioAssay (NCI), this text covers growth for 40 compounds.

This is part of a sample that, as a whole, favours compounds with a hit. Of some 83,000 tested, about 20% had one in any assay.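 The endpoint reported here, percent growth, reads 100 for growth as untreated, 0 for no net growth and -100 for all cells dead.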 A number with no mark means an inactive call. The source made the active and inactive calls.

The subject of this assay is NCI-H226 lung. In words: NCI-60 one-dose screen, 48 h (100 = growth as untreated, 0 = no growth, -100 = all killed). Conditions: 10 µM unless noted. As to the method: Growth inhibition of the NCI-H226 human Non-Small Cell Lung tumor cell line is measured as a screen for anti-cancer activity. Cells are grown in 96 well plates and exposed to the test compound for 48 hours. Compounds are tested at a single concentration, which is 10^-5 M for most compounds. The reported endpoint is percent growth (GI% or GIPRCNT), where numbers from 0 - 100% represent growth inhibition, and numbers from -100% - 0 represent cell death. For example, a value of 40 represents 60% growth inhibition. A value of 0 means no net growth occurred over the course of the experiment. A value of -40 indicates 40% of cells at the beginning of the experiment died by the end of the experiment. A value of -100 means all cells are dead at the end of the experiment.
NCI-60 Human Tumor Cell Lines Screen was performed using the standard one-dose NCI protocol, which is described in more detail at https://dtp.cancer.gov/discovery_development/nci-60/default.htm.
Compounds with GIPRCNT values below 10 were considered active. Activity score was based on GIPRCNT using the following formula: […]
Score is 0 for GIPRCNT values of 100 or above, 50 for GIPRCNT values of 0, and 100 for GIPRCNT values of -100.
For `COc1ccc2c(c1)O/C(=C/c1ccc(OCC(=O)c3ccccc3)cc1)C2=O`, the growth was 104%.
To `COc1cc(N=Nc2ccc(N)cc2)c(OC)cc1N=Nc1ccccc1.[Cl][Zn][Cl]` belongs 104%; to `C[C@@]1(CCC#N)[C@H]2CC[C@@H]3[C@H]4[C@H](C(=O)/C=C/c5cccnc5)CC[C@]4(C#N)CC[C@@]3(C)[C@]2(C)CC[C@H]1C(=O)/C=C/c1cccnc1`, 65.5%; to `O=c1cc(C2NNC(=S)N2)c2ccc3ccccc3c2o1` (stereo not given), 101%.
Consider `Cc1c(C(=O)NC(Cc2ccccc2)C(O)C(=O)NCc2ccc(F)cc2)[nH]c2ccccc2c1=O` (stereo not given), for which the growth was 105%.
To `NC(=S)N/N=C/Cc1ccccc1` belongs 103%; to `O=C(Nc1ccccc1)Nc1cccc(Oc2nnc(Cl)c3ccccc23)c1`, 8.66% (active); to `NC1=NCc2nc3ccccc3c(=O)n2C1`, 94.9%.
The figure for `Cc1cc(=O)oc2c1ccc1oc(C#N)c(C)c12` is 107%.
The figure for `O=c1c2c3c(sc2n2c(-c4cc(-c5ccccc5)nn4-c4ccccc4)nnc2n1Cc1ccccc1)CCCC3` is 99%; for `COc1ccc(-c2nc(SC(C)C)nc(NNC(N)=S)c2C#N)cc1` it is 86.4%.
On to `C[C@H]1[C@H]2[C@H]3CC[C@@H]4[C@@]5(C)C/C(=C/c6cccnc6)C(=O)C(C)(C)[C@@H]5CC[C@@]4(C)[C@]3(C)CC[C@]23CO[C@]1(C)[C@@H](C(=O)/C=C\c1cccnc1)C3`, for which the growth is -13.5% (active).
Consider `CN1C(=O)N(C)C2C1NN=c1s/c(=C\c3ccccc3)c(=O)n12` (stereo not given), for which the growth is 80.2%.
To `O=C(c1ccccc1)c1c(/C=C/c2ccccc2)nc2ccccc2c1/C=C/c1ccc(Br)cc1` belongs 95.1%; to `Cc1ccc(/C=C2\C(=O)N(C)c3ccc(S(=O)(=O)Nc4ccc(C(C)(C)C)cc4)cc32)s1`, 86%; to `Cc1cc[c-]cc1.Fc1c[c-]c(-c2ccccn2)c(F)c1.[Pt+2].c1ccc(P(C[PH+](c2ccccc2)c2ccccc2)c2ccccc2)cc1`, -2.11% (active).
With `COCCc1ccc(OCC(O)CNC(C)C)cc1` (stereo not given), the growth is 109%.
To `O=c1c2c3c(sc2nc(N/N=C/c2ccc(Br)cc2)n1Cc1ccccc1)CCCC3` belongs 79.6%.
To `COc1cccc(Nc2nccc(Nc3ccc4[nH]ncc4c3)n2)c1` belongs -17.3% (active); to `CC1OC(O[C@H]2/C=C/C=C/C=C/C=C/C=C/C=C/C=C/[C@H](C)[C@@H](O)[C@@H](C)[C@H](C)OC(=O)CC(O)CC(O)CCC(O)C(O)CC(O)C[C@]3(O)C[C@H](O)C(C(=O)O)C(C2)O3)C(O)[C@H](N)C1O` (stereo not given in full), -9.69% (active).
To `CC(C)(C)C(CCc1ccc(Cl)cc1)N1CCN(C2CCCCC2)CC1` (stereo not given) belongs 78.5%.
In the case of `COc1cc2nc(Cl)nc(Nc3ccc(S(=O)(=O)Nc4nccs4)cc3)c2cc1OC`, the growth is 91.9%.
To `COc1ccc2c(c1)C(=O)/C(=C/c1cccc(OCC(=O)Nc3nc(C)c(C)s3)c1)O2` belongs 71.8%; to `CCOC(=O)c1c(/C=C/C(=O)O)nc2ccccc2c1/C=C/c1ccccc1`, 53.8%.
To `N#Cc1nc2c(S(=O)(=O)c3ccc(Cl)cc3)c(N)n(Nc3cccc(Cl)c3)c2nc1C#N` belongs 85.2%; to `Cc1nc2c(c(N3CCCc4ccccc43)n1)CCC2`, 10.9%.
The figure for `O=C(N/N=C/c1ccncc1)c1ccc(C(F)(F)F)nc1Nc1cccc(C(F)(F)F)c1` is 23.7%; for `C=CCn1c(C)nc2cc(Nc3nc(N4CCCC4)nc4ccccc34)ccc21` it is 97.7%.
On to `NS(=O)(=O)c1cnccc1Oc1cccc2cccnc12`, for which the growth was 97.3%.
To `COc1ccc(C2c3ccc4ccccc4c3Oc3nc(C)[nH]c(=O)c32)cc1` (stereo not given) belongs 92.4%; to `Fc1cnc(NC2CC2)nc1-c1cnc2ccc(N3CCOCC3)cn12`, 0.213% (active).
The figure for `O=C(NCCNc1cc(-c2cn(-c3ccccc3)nc2-c2cccc(O)c2)ccn1)Nc1ccccc1` is 70.6%; for `C=CCSc1nc2ccccc2cc1/C=N/O` it is 77.8%.
For the compound `COC(=O)/C=C1\S/C(=N\NS(=O)(=O)c2ccc(C)cc2)N(c2ccccc2)C1=O`, the growth is 97.8%.
To `COc1ccc(C(=NN=C(N)N)c2ccc(OC)cc2)cc1` belongs 50.3%; to `Cc1ccc(S(=O)(=O)N/N=C\c2cc(Cl)ccc2O)cc1`, 96.4%; to `Cc1cc(C)c2c(-c3nnc(N)s3)cc(=O)oc2c1`, 100%.
The figure for `CC(C)C(=O)Nc1n[nH]c2cc(-c3cccc(NS(=O)(=O)C4CC4)c3)ccc12` is 60%.
To `Cn1c(I)c(C#C[Si](C)(C)C)c(=O)n(C(=O)c2ccccc2)c1=O` belongs 79.6%; to `O=c1[nH]nc(-c2ccccc2)c2c(-c3ccccc3)onc12`, 55.4%.
